Assay results: PubChem BioAssay (NCATS)
Results filed as inconclusive are left out. A call without a number means that no potency is given here. Active and inactive are the calls of the source. The call rests on the fitted dose curve; in most records, active means well fitted inhibition curve with a large enough effect; inconclusive means small, poorly fitted or top-dose-only effect; inactive means flat fitted curve, though single readings scatter.

What follows are molecules tested against Calcium and integrin-binding protein 1 (Homo sapiens) (UniProt Q99828) (assay: Primary qHTS for Identification of Calcium Integrin Binding Protein 1 (CIB1) Competitor (AID 1508620; further: top concentration of the series differs between compounds)). Settings: CIB1-GST / FITC-alphaIIb peptide fluorescence polarization; series mostly up to 114 µM.
Calcium and integrin-binding protein 1 (Homo sapiens), sequence (Q99828 whole entry, looked up): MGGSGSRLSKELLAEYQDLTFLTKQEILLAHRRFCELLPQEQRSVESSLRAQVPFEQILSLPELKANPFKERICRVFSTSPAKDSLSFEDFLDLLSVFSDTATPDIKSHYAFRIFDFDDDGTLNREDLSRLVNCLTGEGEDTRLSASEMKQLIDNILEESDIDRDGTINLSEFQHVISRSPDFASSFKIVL
Procedure, shortened: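 Fluorescence polarization competition: GST-tagged CIB1 (1 uM final) preincubated with compound 15 min at room temperature, then FITC-labelled alphaIIb peptide (100 nM final) added. After 15 min at room temperature, polarization read at Ex 480/Em 540.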

Compound	activity change, negative = inhibition	Potency
CC1OC(OC2C(O)COC(O[C@@H]3[C@@H](O)[C@@H](O)[C@H](OC4C(OC(=O)[C@]56CCC(C)(C)CC5C5=CCC7[C@@]8(C)C[C@H](O)[C@H](OC9OC(CO)C(O)C(O)C9O)[C@@](C)(CO)C8[C@H](O)C[C@@]7(C)[C@]5(C)CC6)OCC(O)C4O)O[C@H]3C)C2O)C(O)C(O)C1O (some centres not stated)	-1.65% [at 12.4 µM] (inactive)	–
C1=Cc2ccccc2C(=C2CCN(CCCCc3nn[nH]n3)CC2)c2ccccc21	–	inactive
CC(=O)C=C=C1C(C)(C)CC(O)CC1(C)O[C@@H]1O[C@H](CO[C@H]2OC[C@](O)(CO)[C@H]2O)[C@@H](O)[C@H](O)[C@H]1O (some centres not stated)	–	inactive
CC1=C(C(=O)Nc2cc(Cl)ccc2Cl)C(c2ccco2)C2=C(CCCC2=O)N1 (configuration not stated)	–	inactive
O=C(Nc1ccc2[nH]nc(-c3ccncc3)c2c1)[C@@H]1CCN(CC(=O)N2CCN(c3ccc(-c4ncccn4)cc3)CC2)C1	–	inactive
Cc1[nH]c(/C=C2\C(=O)Nc3ccc(S(=O)(=O)N(C)c4cccc(Cl)c4)cc32)c(C)c1C(=O)N1CCN(C)CC1	–	inactive
COC(=O)C[C@H]1[C@]2(C)C3=C(C)[C@H](c4ccoc4)C[C@H]3O[C@@H]2[C@H](O)C2[C@](C)(C(=O)OC)C=CC(=O)[C@@]21C (some centres not stated)	–	inactive
Nc1nc2c(ncn2C2OC3COP(=O)(O)OC3C2O)c(=O)[nH]1 (configuration not stated)	–	inactive
COc1ccc([C@H]2Cc3cccc(O)c3C(=O)O2)cc1OC	–	inactive
COc1cccc(NCCC2(c3ccccc3)CC(C)(C)OC(C)(C)C2)c1	–	inactive
CC(=O)O[C@@H]1C[C@@]2(C)C(CC[C@]3(C)C2CC=C2C4CC(C)(C)CC[C@]4(C(=O)O)CC[C@]23C)C(C)(C)[C@H]1O (some centres not stated)	–	inactive
CC(CCC1(O)OC2CC3C4CC=C5CC(O[C@@H]6O[C@H](CO)[C@@H](O[C@@H]7O[C@@H](C)[C@H](O)[C@@H](O)[C@H]7O)[C@H](O)[C@H]6O[C@@H]6O[C@@H](C)[C@H](O)[C@@H](O)[C@H]6O)CCC5(C)C4CCC3(C)C2C1C)CO[C@@H]1O[C@H](CO)[C@@H](O)[C@H](O)[C@H]1O (some centres not stated)	–	inactive
C/C=C(/C=C(C)/C=C/C=C/C=C(\C)C(=O)C12OC1C(O)(CCO)NC2=O)C(=O)OC (configuration not stated)	–	inactive
COc1cc(C(C)=O)c(OC)c2c1OC(C)(C)C=C2	–	inactive
C/C=C(/C)C(=O)OC1CC(C)(C)CC2C3=CCC4C5(C)CCC(O[C@@H]6O[C@H](C(=O)O)[C@@H](O)[C@H](O)[C@H]6O[C@@H]6O[C@H](CO)[C@H](O)[C@H](O[C@@H]7OC[C@H](O)[C@H](O)[C@H]7O[C@@H]7O[C@H](CO)[C@@H](O)[C@H](O)[C@H]7O)[C@H]6O)C(C)(C)C5CCC4(C)C3(C)C(O)C(O)C12CO (some centres not stated)	-2.71% [at 12.4 µM] (inactive)	–
CC(C)(C)[C@H](NC(=O)c1ccc(N)c(Cl)c1)C(=O)N1CCC[C@H]1C(=O)N[C@H](C#N)CC(=O)O	–	inactive
Nc1nc(Cl)nc2c1ncn2C1OC(CO)C(O)C1F (configuration not stated)	–	inactive
COc1cc(N2CCOCC2)ccc1NC(=O)c1csc(-c2cccnc2)n1	–	inactive
C=CCc1ccc(OC(C)Cc2ccc(OC)c(OC)c2)c(OC)c1 (configuration not stated)	–	inactive
CC1(C)CCC(C)(C)c2cc(C#Cc3ccc(C(=O)O)cc3)ccc21	–	inactive
CC(C)c1ccccc1OC(=O)NCCc1ccc2ccccc2c1	–	inactive
CC1CCCC(O)CC(=O)c2c(O)cc(O)cc2CC(=O)O1 (configuration not stated)	–	inactive
C=CC(C)(O)CC/C=C(/C)COC(=O)C(C)C1CCC(C)(C=C)O1 (configuration not stated)	–	inactive
COc1ccc(-c2ccccc2)cc1NS(=O)(=O)c1cc(Cl)cc(Cl)c1O	–	inactive
C=C1CC2[C@@]3(C)C=CC(=O)C(C)(C)C3=C(O)C(=O)[C@@]2(C)C2(C(=O)OC)C(=O)C(C)OC(=O)[C@@]12C (some centres not stated)	–	inactive
C[C@@H]1O[C@@H](O[C@H]2[C@@H](OC(=O)[C@]34CCC(C)(C)CC3C3=CCC5[C@@]6(C)C[C@H](O)[C@H](O[C@@H]7O[C@H](CO)[C@@H](O)[C@H](O)[C@H]7O[C@@H]7OC[C@@H](O)[C@H](O)[C@H]7O)[C@@](C)(C(=O)O)C6CC[C@@]5(C)[C@]3(C)CC4)OC[C@H](O)[C@@H]2O)[C@H](O)[C@H](O)[C@H]1O[C@@H]1OC[C@@H](O)[C@H](O)[C@H]1O (some centres not stated)	-5.44% [at 12.4 µM] (inactive)	–
CC(C)(O)/C=C/C(=O)[C@](C)(O)[C@H]1[C@H](O)C[C@@]2(C)[C@@H]3CC=C4[C@@H](C[C@H](O[C@@H]5O[C@H](CO)[C@@H](O)[C@H](O)[C@H]5O)C(=O)C4(C)C)[C@]3(C)C(=O)C[C@]12C	–	inactive
